From PubChem BioAssay AID504884 (Broad Institute, 2011)
About 230 (0.064%) of roughly 360,000 compounds were called active. Rule as the data show it: active = activity above about 50% (passing the limit was not always enough); inconclusive = no clear call, values can overlap the other calls. Many of the other results were omitted from the sample, so actives are more common in it than they were.

The compounds below were run on DNA topoisomerase I (Yersinia pestis CO92) (assay: Yersinia pestis topoisomerase I inhibitors, primary screen, biochemical, cleavage product accumulation, plate reader, single point (AID 504884)). Details: Y. pestis Topo-I cleavage product accumulation, at 10 µM, stronger effect = higher value.
For `COc1ccc(N(Cc2cc3ccc(C)cc3[nH]c2=O)S(=O)(=O)c2ccccc2)cc1`, the activity was 29.4% (inactive). With `CC(=O)Nc1ccc(SC[C@H](Cc2ccccc2)N2CC[C@@H](C)CCC2=O)cc1` the activity was 25.8% (inactive). For `CC(=O)c1ccccc1OCc1ccc(C(=O)c2ccccc2)cc1`, the activity was 55.1% (active). With `O=C(Nc1ccc(S(=O)(=O)N2CCCCC2)cc1)C1CC(=O)N(c2ccc(F)cc2)C1` (stereo unspecified) the activity was 12.1% (inactive). For `CCN(CC)P(=O)(Oc1cccc(C)c1)N(CC)CC`, the activity was 2.59% (inactive). With `c1ccc(CC2CCN(c3nc4ccccc4n4cnnc34)CC2)cc1` the activity was 27.5% (inactive). For `C[C@H]1CCC(=O)N([C@H](CSc2ccccc2)Cc2ccccc2)CC1`, the activity was 59.9% (active). For `COc1ccc(CN(C)C(=O)CC(c2ccccc2)c2ccccc2)cc1`, the activity was 51.6% (active). In the case of `CCC1CCCCN1C(=O)CSc1nc2c(c(=O)n1C)SC(C)C2` (stereo unspecified), the activity is reported as 16.8% (inactive). In the case of `Cc1cc(N2CCN(c3ccc(F)cc3)CC2)n2ncnc2n1`, the activity is reported as 1.33% (inactive). In the case of `CCOc1ccc(NC(=O)CN(C)C(=O)Cn2c(=O)cnc3ccccc32)cc1OCC`, the activity is reported as 1.46% (inactive). With `CN(Cc1ccc(F)cc1)C(=O)COc1ccc2ccccc2c1` the activity was 27.3% (inactive). For `CC(C(=O)NC1CCCCC1)N1C(=O)c2cccc3cccc1c23` (stereo unspecified), the activity was 10.7% (inactive). In the case of `Cc1nc2c(ncn2-c2ccccc2)c(=O)n1NC(=O)CN1CCCC1`, the activity is reported as -2.1% (inactive). In the case of `O=C(NCc1ccc(F)cc1)c1cc(C2CCCCN2C(=O)c2cccs2)on1` (stereo unspecified), the activity is reported as 28.6% (inactive). In the case of `Cc1c(CCO)c(=O)[nH]n1C(=O)c1c(F)cccc1F`, the activity is reported as 11.7% (inactive). With `CC(C)(CNC(=O)CNC(=O)C1CCCCC1)N1CCOCC1` the activity was -0.69% (inactive). In the case of `Cc1ccccc1N1CC(C(=O)Nc2ccc(S(=O)(=O)N3CCCC3)cc2)CC1=O` (stereo unspecified), the activity is reported as 10.6% (inactive). With `CCn1ncc(C2=NOC(C(=O)Nc3ccccc3C(=O)OC)C2)c1C` (stereo unspecified) the activity was 16.1% (inactive). For `CC(C)CN(C(=O)Cn1c(=O)cnc2ccccc21)C1CCS(=O)(=O)C1` (stereo unspecified), the activity was 1.02% (inactive). `CSc1ccccc1NC(=O)COC(=O)CCCOc1ccc(C)cc1` was tested, and the activity was 71.8% (active). With `CCOC(=O)c1cn(Cc2cccc(C)c2)nn1` the activity was -1.57% (inactive). With `N#Cc1ccc(/C=C2\CCn3c2nc2cc(C(=O)O)ccc2c3=O)cc1` the activity was 5.43% (inactive). With `Cc1cccn2cc(-c3cccc(S(=O)(=O)N4CCCCC4)c3)nc12` the activity was 23.2% (inactive). `CCN(CC(=O)Nc1cc(Cl)ccc1C)C(=O)CN1C(=O)NC2(CCCC2)C1=O` was tested, and the activity was -11.4% (inactive). For `CCOc1ccccc1OCC(=O)Nc1ccccc1C(=O)NC1CC1`, the activity was -3.16% (inactive). For `Cc1ccc(C)c(N(CC(=O)NCc2ccco2)C(=O)CCC(=O)Nc2ccccn2)c1`, the activity was 18.9% (inactive). With `CN(C(=O)COC(=O)CCCc1c[nH]c2ccccc12)c1c(N)n(Cc2ccccc2)c(=O)[nH]c1=O` the activity was 15% (inactive). `O=C(/C=C/c1cnc2ccccc2n1)NC1CCCCCC1` was tested, and the activity was 7.03% (inactive). `CCOC(=O)C1CCN(S(=O)(=O)c2ccc3c(c2)N(C)C(=O)CC(=O)N3C)CC1` was tested, and the activity was -0.905% (inactive). `CC1CCc2sc(C(=O)NCC(c3ccco3)N3CCCCC3)cc2C1` (stereo unspecified) was tested, and the activity was -2.82% (inactive). For `CC(C)[C@H](NC(=O)OCc1ccccc1)C(=O)OCc1ccccc1`, the activity was 58.9% (active). In the case of `CC(NC(=O)c1ccccc1C(=O)O)c1ccc(-n2ccnc2)cc1` (stereo unspecified), the activity is reported as -18% (inactive). For `O=C(O)c1cc(S(=O)(=O)NC2CCCc3ccccc32)ccc1O` (stereo unspecified), the activity was -3.28% (inactive). With `COc1ccc(CN2CCN(C(=O)c3cc(C4CC4)nn3-c3ccccc3)CC2)cc1F` the activity was 29.4% (inactive). In the case of `Cc1ccc(S(=O)(=O)NCC(=O)NNC(=O)c2ccc(Br)cc2)cc1C`, the activity is reported as 9.73% (inactive). In the case of `Cc1ccc(S(=O)(=O)N2CCC(C(=O)NCCC3=CCCCC3)CC2)cc1C`, the activity is reported as 51.1% (active). For `CCOc1ccc(S(=O)(=O)N2CCC(c3ccccc3)CC2)cc1C(=O)O`, the activity was -7.32% (inactive). In the case of `O=S(=O)(O)c1cc2onnc2c2ccccc12`, the activity is reported as -2.58% (inactive). With `CCN(CC)S(=O)(=O)c1ccc(OC(C)C)c(N)c1` the activity was 9.36% (inactive). For `O=C(NCc1ccccc1)C(c1ccccc1)N(C(=O)c1csnn1)c1ccc(F)cc1` (stereo unspecified), the activity was 26.7% (inactive). `COC(=O)[C@H]1C[C@H](OC(=O)NCc2ccccc2)[C@@]2(O)CN(S(=O)(=O)c3ccc(C)cc3)CC2[C@H]1C(=O)OC` (stereo partly specified) was tested, and the activity was 7.34% (inactive). In the case of `Nc1nc(SCC(=O)NN(c2ccccc2)c2ccccc2)n[nH]1`, the activity is reported as -4.71% (inactive). In the case of `COc1ccc(N(CC(=O)NC2CCCCC2)C(=O)CNC(=O)c2ccco2)c(OC)c1`, the activity is reported as 18.1% (inactive). With `O=C(Cc1ccccc1F)NC1CCSc2ccccc21` (stereo unspecified) the activity was 5.76% (inactive). For `c1cc2c(cc1C1OCC3C(c4ccc5c(c4)OCO5)OCC13)OCO2` (stereo unspecified), the activity was 21.1% (inactive). In the case of `Cc1ccc2c(C)c(C(=O)N3CCC(N4CCC(C(=O)NC5CC5)CC4)CC3)oc2c1`, the activity is reported as -3.85% (inactive). In the case of `Cc1cc(C)c(C2C3=C(Nc4c2c(C)nn4-c2ccccn2)c2ccccc2C3=O)c(C)c1` (stereo unspecified), the activity is reported as 0.572% (inactive). In the case of `CN(C)C(=O)N=NC(=O)N(C)C`, the activity is reported as -8.5% (inactive). In the case of `CCOC(=O)C(C)Oc1cccc2c(=O)n(CC(=O)N3CCc4ccccc43)ccc12` (stereo unspecified), the activity is reported as -0.583% (inactive). With `CCN(CCN(C)C)C(=O)c1ccc2nc(C)c(N(C)C(=O)CCc3ccccc3)n2c1` the activity was 0.0305% (inactive). With `COc1ccccc1N1CC(C(=O)Nc2nnc(SCC(=O)NC(C)C)s2)CC1=O` (stereo unspecified) the activity was 6.4% (inactive). For `CCOC(=O)c1[nH]cnc1C(=O)NC1CCCCC1`, the activity was -3.43% (inactive). `Cc1ccc(Cl)cc1NC(=O)C1CCN(S(C)(=O)=O)CC1` was tested, and the activity was 6.58% (inactive). In the case of `O=C(COc1ccc(F)cc1)N(CC1=CCS(=O)(=O)C1)c1ccccc1`, the activity is reported as 3.66% (inactive). With `C=C(C)CNc1cc(S(=O)(=O)N2CCOCC2)ccc1Oc1ccccc1` the activity was 23% (inactive). In the case of `CCOc1ccc(NC(=O)CCC(=O)NNC(=O)NC2CCCCC2)cc1`, the activity is reported as -4.6% (inactive). In the case of `CCc1ccccc1NC(=O)/C(=C/c1ccccc1)c1ccccc1`, the activity is reported as 58.2% (active). In the case of `CCc1ccccc1NC(=S)Nc1cc(OC)c(NC(=O)C(C)C)cc1OC`, the activity is reported as -1.32% (inactive). For `CC(=O)c1cccc(OCC(=O)OCC(=O)Nc2cc(S(=O)(=O)N3CCCCC3)ccc2C)c1`, the activity was 29.7% (inactive). For `CCOC(=O)/C=C/C(=O)OCC(=O)NC(c1ccccc1)c1ccccc1`, the activity was 7.5% (inactive). `Cc1cccc(N2CCN(C(=O)COCc3cc(-c4ccc5c(c4)OCO5)on3)CC2)c1C` was tested, and the activity was 38.3% (inactive). For `CCC(CC)c1nnc(NS(=O)(=O)Cc2ccccc2)s1`, the activity was -2.39% (inactive). For `C=C1CCN([C@@H](Cc2ccccc2)C(=O)N2CCOCC2)S(=O)(=O)c2ccccc21`, the activity was 11.9% (inactive). In the case of `C=CCN(C(=O)c1cc(C)cc(C)c1)C1(C(=O)Nc2ccccc2)CCN(C(C)C)CC1`, the activity is reported as -1.88% (inactive). With `CC1CCCCC1NC(=O)c1cn(C)c2ccc(S(=O)(=O)N3CCOCC3)cc2c1=O` (stereo unspecified) the activity was -3.45% (inactive). In the case of `CN1CCN(S(=O)(=O)c2cccc(C(=O)Nc3sccc3C#N)c2)CC1`, the activity is reported as -7.33% (inactive). For `Cc1cnc(C(=O)OCc2c(C)cc(C(C)(C)C)cc2C)cn1`, the activity was 33.4% (inactive). With `COc1ccc(-n2nc(C(=O)NCC(=O)Nc3cccc(C)n3)c3ccccc3c2=O)cc1` the activity was 15.2% (inactive). With `Cc1nnc(SCC(=O)NC(=O)NC2CCCC2)n1N` the activity was -5.78% (inactive). `Cc1ccc(F)cc1S(=O)(=O)Nc1cccc(C(=O)N2CCCC(C(N)=O)C2)c1` (stereo unspecified) was tested, and the activity was 0.477% (inactive). `CCOc1nnc(C)c2c(C)n(-c3cccc(Cl)c3)nc12` was tested, and the activity was 0.181% (inactive). For `O=C(C[n+]1cc(-c2ccc(Cl)c(Cl)c2)n2c1CCC2)c1cccs1`, the activity was 5.58% (inactive). With `CCN(CC)S(=O)(=O)c1ccc(N2CCOCC2)c(NC(=O)C(C)Oc2ccc(F)cc2)c1` (stereo unspecified) the activity was 18% (inactive). In the case of `CCN1CCc2nc(NC(=O)c3cc(F)c(F)cc3Cl)sc2C1`, the activity is reported as 6.77% (inactive). For `Cc1nn(C)c(C)c1S(=O)(=O)N1CCC(CO)(Cc2ccc(Cl)cc2)CC1`, the activity was 4.97% (inactive). For `COC(=O)Nc1ccc(S(=O)(=O)N2CCN(CCN3C(=O)C4C5C=CC(C5)C4C3=O)CC2)cc1` (stereo unspecified), the activity was 0.176% (inactive). In the case of `COc1ccc2c(c1)CCc1cn3ncc(C#N)c3nc1-2`, the activity is reported as 5.21% (inactive). `ClC1(Cl)CC1CSc1ncn[nH]1` (stereo unspecified) was tested, and the activity was 4.63% (inactive). For `CCC1(C)NC(=O)N(CC(=O)N2CCN(c3cccc(Cl)c3)CC2)C1=O` (stereo unspecified), the activity was 2.38% (inactive). With `CCCCNC(=O)c1ccccc1NC(=O)c1ccccc1N(C)S(C)(=O)=O` the activity was 8.01% (inactive). `C=CCn1c(SCc2ccccc2)nc2c1c(=O)[nH]c(=O)n2C` was tested, and the activity was 20.2% (inactive). `CN(C)C(=O)CCc1ccc2c3c([nH]c2c1)[C@]1(C)[C@@H](C(=O)N2CCOCC2)C[C@H](CC(=O)NCCc2ccccn2)C(=O)N1CC3` was tested, and the activity was 4.43% (inactive). For `CN(C)C(CNC(=O)c1ccc(S(=O)(=O)NCc2ccco2)cc1)c1ccccc1` (stereo unspecified), the activity was 2.31% (inactive). With `COc1ccccc1-c1n[nH]c2c1[C@H](C)CC[C@H]2C(C)C` the activity was 29.7% (inactive). `COc1cccc2c1OCC(C(=O)NCc1ccc(Cl)cc1Cl)=C2` was tested, and the activity was 5.83% (inactive). With `Cc1ccn(CC(=O)NC2CCCN(Cc3ccccc3F)C2)n1` (stereo unspecified) the activity was -8.15% (inactive). In the case of `COc1ccc(N2CC(C)Cn3c2nc2c3c(=O)n(Cc3ccccc3F)c(=O)n2C)c(OC)c1` (stereo unspecified), the activity is reported as 14.8% (inactive). In the case of `COCCCNC(=O)C1CC(=O)N(CCc2ccc(F)cc2)C1` (stereo unspecified), the activity is reported as -2.65% (inactive). For `CCc1cc(-c2n[nH]c(=S)n2CC(C)C)cs1`, the activity was 7.56% (inactive). With `Cc1ccc(OCC(=O)Nc2ccccc2C(=O)NC2CC2)cc1` the activity was -5.78% (inactive).
